Experimental findings from PubChem BioAssay (NCI) are described below.

About 83,000 compounds went through this panel and 20% of them were active in at least one assay; those are over-represented in the sample as a whole.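 The endpoint reported here, percent growth, reads 100 for growth as untreated, 0 for no net growth and -100 for all cells dead.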 A number with no mark means an inactive call. Active and inactive are the calls of the source. How the source made its calls: active means growth percent below 10; inactive means the rest.

This test concerns HOP-92 NSCLC. In words: NCI-60 one-dose screen, 48 h (100 = growth as untreated, 0 = no growth, -100 = all killed). To be noted: 10 µM unless noted.
Take `Clc1ccc2c(NCCCNc3nc(-n4ccnc4)nc4ccccc34)ccnc2c1`: the growth was 58%.
With `c1ccc(CCNc2ncnc3[nH]ncc23)cc1` the figure was 55.4%; with `CC[C@]1(O)C[C@@H]2CN(CCc3c([nH]c4ccccc34)[C@@](C(=O)OC)(c3cc4c(cc3OC)N(C)[C@H]3[C@@](O)(C(N)=O)[C@H](O)[C@]5(CC)[C@@H]6C[C@@H]6CN6CC[C@]43[C@@H]65)C2)C1`, 19.3%; with `Cc1ccc(-c2onc3c(=O)[nH]nc(-c4ccccc4)c23)cc1`, 31.8%.
Under `Cc1cc(N2CCCCC2)nc(NC2CCCC(Nc3ccnc4cc(Cl)ccc34)C2)n1` (centres undefined) stands -71.1% (active).
With `COc1cc2nc(N3CCCC3)nc(NCCc3ccccc3)c2cc1OC` the figure was 74.6%; with `O=C(COc1ccc(/C=C2\CSc3ccccc3C2=O)cc1)Nc1nccs1`, 78.8%.
`Oc1cccc(-c2nc(N3CCOCC3)c3c4c(sc3n2)CCCC4)c1`: the growth is 11.2%.
With `COc1ccc(/C=C2\Oc3cc(OCCCCN4CCCC4)ccc3C2=O)cc1` the figure was 73.7%; with `Brc1ccc(-c2csc(Nc3ccccn3)n2)cc1`, 73%.
With `Cc1ccc2c(C(C[N+](=O)[O-])c3ccccc3)c(-c3ccccc3)[nH]c2c1` (centres undefined) the figure was 25.8% [9.5 µM].
As for `Nc1ccc(-c2cc3c(Nc4ccc(Oc5cccc(C(F)(F)F)c5)c(Cl)c4)ncnc3s2)cc1`, the growth is 87.8%.
Under `COc1ccc(C(=S)N2CCN(c3cccc(Cl)c3)CC2)cc1` stands 94.6%; under `O=C(CCCCC(=O)N/N=C\c1ccccc1O)N/N=C\c1ccccc1O`, 64.4%; under `CN1C(=O)C2(SCC(C(=O)NCc3ccccc3)N2C(=O)C2CCCCC2)c2ccccc21` (centres undefined), 86.3%.
Under `O=C(C(=O)c1ccc2c(c1)OCO2)c1ccc2c(c1)OCO2` stands 101%.
With `C=C1C(=O)O[C@H]2[C@H]1CC/C(COC(=O)NCc1ccc(OC)c(OC)c1)=C\CC[C@@]1(C)O[C@@H]21` the figure was 66.2%; with `CCNc1ncnc2c1cnn2C1CCCO1` (centres undefined), 60.9%; with `COc1ccc2c(c1)c(-c1nonc1-c1cn(C)c3ccccc13)cn2C`, 47.8%.
Take `Nc1ccc(S(=O)(=O)O)c2ccc(N=Nc3ccc(N=Nc4ccc(S(=O)(=O)O)cc4)c4ccccc34)c(O)c12`: the growth is 102%.
With `CCOc1ccc(C(C)=O)cc1NC(=O)c1cccc(-c2nnn(CC)n2)c1` the figure was 42.5%.
With `O=C1CSC(=S)N1CCc1ccc(O)cc1` the figure was 66.9%; with `COC(=O)c1ccc2oc(NC(=O)c3ccc(Nc4ccc([N+](=O)[O-])cc4C)c([N+](=O)[O-])c3)nc2c1`, 101%; with `CC(C)n1c(/C=C/[C@@H](O)C[C@@H](O)CC(=O)O)c(-c2ccc(F)cc2)c2ccccc21`, -29.1% (active).
